Laboratory results published in PubChem BioAssay AID1159580 (chemical genetic matrix, 2015).
The campaign covered roughly 5,500 compounds. About 2,000 (36%) were called active. Roughly 18% stayed inconclusive and do not appear here. Rule as the data show it: active = normalized growth mostly below about 0.91 (no sharp cut-off); inconclusive = no clear call, values can overlap the other calls; inactive = mostly above about 0.92. This is one part of the list.

Experiment: chemical genetic growth profiling, strain panel (AID 1159580);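 also: tested at 20 µM; growth read once vehicle control cultures reached saturation at 30 °C; 1 = growth at the plate median or of vehicle wells; lower values mean less growth of the strain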
Settings: S. cerevisiae deletion strains, growth OD

Measured: normalized growth

CCN1CCC[C@H]1CNC(=O)c1cc(S(N)(=O)=O)ccc1OC
inactive: locus YAL013W, strain DEP1, stronger effect = lower value 1.02 | locus YAL040C, strain CLN3, stronger effect = lower value 1.07 | locus YCL061C, strain MRC1 (second series), stronger effect = lower value 1.01 | locus YDR150W, strain NUM1, stronger effect = lower value 1.01 | locus YDR363W, strain ESC2, stronger effect = lower value 1.03 | locus YER002W, strain NOP16, stronger effect = lower value 1.02 | locus YGR078C, strain PAC10, stronger effect = lower value 1.02 | locus YGR229C, strain SMI1, stronger effect = lower value 1.02 | locus YMR307W, strain GAS1, stronger effect = lower value 0.997 | locus YNL128W, strain TEP1, stronger effect = lower value 0.995 | locus YNL153C, strain GIM3, stronger effect = lower value 1.02 | locus YNL175C, strain NOP13, stronger effect = lower value 1 | locus YNL197C, strain WHI3, stronger effect = lower value 1.01 | locus YNL224C, strain SQS1, stronger effect = lower value 1.01 | locus YOR083W, strain WHI5 (second series), stronger effect = lower value 1.01 | locus YPL055C, strain LGE1, stronger effect = lower value 1.01
